Assay outcomes from PubChem.
An excerpt weighted towards active compounds, which were near 3.5% of everything screened.
FBW7 activator: FBW7 E3 ligase activators, primary screen, biochemical, AlphaScreen, human; 650,000 compounds, 0.13% hits; normalized activity (activation), % at 26.1 µM; AlphaScreen FBW7–phospho-cyclin E peptide binding, activator screen; in the data active = normalized activity above about 1.9%;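 note: purified mutant Fbw7 with reduced substrate affinity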
Target sequence (Q969H0 whole entry, looked up): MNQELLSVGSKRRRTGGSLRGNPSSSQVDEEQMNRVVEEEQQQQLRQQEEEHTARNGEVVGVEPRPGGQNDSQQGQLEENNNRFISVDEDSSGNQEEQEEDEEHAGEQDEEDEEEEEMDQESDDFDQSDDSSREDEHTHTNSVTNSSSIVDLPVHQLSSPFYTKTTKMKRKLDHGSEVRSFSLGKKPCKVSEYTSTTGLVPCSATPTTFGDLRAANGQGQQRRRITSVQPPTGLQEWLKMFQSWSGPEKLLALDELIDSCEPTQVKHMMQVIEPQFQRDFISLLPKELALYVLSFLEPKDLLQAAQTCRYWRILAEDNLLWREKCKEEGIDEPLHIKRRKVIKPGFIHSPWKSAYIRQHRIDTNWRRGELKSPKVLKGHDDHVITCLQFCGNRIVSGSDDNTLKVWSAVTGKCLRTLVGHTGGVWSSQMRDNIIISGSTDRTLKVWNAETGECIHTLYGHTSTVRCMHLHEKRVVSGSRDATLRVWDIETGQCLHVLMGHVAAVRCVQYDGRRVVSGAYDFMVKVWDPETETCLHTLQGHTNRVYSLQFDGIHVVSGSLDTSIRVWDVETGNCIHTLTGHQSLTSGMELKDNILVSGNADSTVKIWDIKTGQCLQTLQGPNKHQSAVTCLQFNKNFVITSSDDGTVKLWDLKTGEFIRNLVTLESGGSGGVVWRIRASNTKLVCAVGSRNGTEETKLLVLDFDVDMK
MITF inh: MITF inhibitors, primary screen, biochemical, AlphaScreen, human | Microphthalmia-associated transcription factor (Homo sapiens), O75030 | AlphaScreen MITF homodimerization, bead proximity signal | inhibition, % at 2.6 µM | 650,000 compounds, 0.91% hits; in the data active = inhibition above about 50%;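 note: 0% = vehicle wells with protein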
GPR151 ag: activators of human GPR151, primary screen, cell-based, PathHunter beta-arrestin, luminescence | G-protein coupled receptor 151 (Homo sapiens), Q8TDV0 | 650,000 compounds, 1% hits | PathHunter beta-arrestin GPR151 cells | AID 1508602, 2020 | activation, % at 11.2 µM; in the data active = activation above about 4.9%;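 note: 0% = median of compound wells and 100% = cells with positive control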
TEAD-YAP inh: TEAD-YAP interaction inhibition, primary screen, TEAD-YAP interaction inhibitor project, luminescence, HEK-TIYL cells; TEAD-Gal4/YAP UAS-luciferase luminescence; inhibition, % at 9.12 µM; 640,000 compounds, 1.4% hits; AID 1259422, 2018; in the data active = inhibition above about 32%;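 note: 0% = median of test compound wells and 100% = reference inhibitor wells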
Starred values were filed as active, the others as inactive.

SMILES	FBW7 activator	MITF inh	GPR151 ag	TEAD-YAP inh
O=c1c2ccccc2[nH]c(=S)n1-c1ccc(-c2n[nH]c(=S)o2)cc1	0.0	4.4	2.3	-5.6
O=C(NC(=O)N1CCCCC1)c1ccc(Cl)cc1	-0.1	0.9	-0.6	9.2
COc1ccc(NC2=C(n3nnc4ccccc43)C(=O)c3ccccc3C2=O)cc1	-0.2	6.5	-0.6	59.1*
COc1cc(NC(=O)c2cncc(-c3cccc(C(C)=O)c3)c2)cc(OC)c1OC	0.0	1.0	-0.6	59.3*
O=C1Nc2c(C(F)(F)F)cccc2C12SCCS2	0.0	8.2	0.2	33.8*
CCOC(=O)c1[nH]c2c(c1C)C(=O)CC(c1ccc(F)cc1)C2 (stereo not given)	2.3*	-18.8	1.1	49.4*
FC(F)(F)c1ccccc1CN1CCC(N2CCCCC2)CC1	-0.1	-5.5	1.0	18.6
CCOc1ccccc1NC(=O)NCC1(O)CCCC1	0.8	16.9	-0.8	0.1
CCCN1CCN(c2cc(Nc3cccc(OC)c3)c3c4c(onc24)-c2ccccc2C3=O)CC1	-0.4	61.3*	1.8	5.8
Cc1nn2c(SCC(=O)Nc3cc(Cl)cc(Cl)c3)nnc2[nH]c1=O	-0.1	-6.8	0.9	-4.0
O=[N+]([O-])c1cccc(/C=N/NC2=Nc3cccc4cccc2c34)c1	-0.2	15.0	-0.9	-34.7
COc1ccccc1C(=O)Nc1ccc2c(c1)C(=O)Nc1cc(Cl)ccc1O2	0.0	-0.9	0.2	6.8
CC(C)C(=O)NC(c1ccc(N(C)C)cc1)c1ccc2cccnc2c1O (stereo not given)	-1.9	30.8	-0.3	83.5*
Oc1ccc2ccccc2c1C=NCc1cn2ccccc2n1	-0.1	20.9	-1.7	2.6
COc1cc(OC)cc(C(=O)Nc2ccc(NC(=O)c3cc(OC)cc(OC)c3)cc2)c1	-0.1	0.9	0.6	42.7*
N#C/C(=C\c1ccc2c(c1)OCO2)C(=O)OCC(=O)C12CC3CC(CC(C3)C1)C2	0.3	14.6	-0.6	-0.1
CCOC(=O)C1=C(C)NC2=C(C(=O)C(C(=O)OC)C(C)C2)C1c1ccc(OC)cc1 (stereo not given)	2.3*	18.5	-0.3	-17.4
Cc1ccc(/C=C/c2ccc(N(C)C)cc2)[n+](C)c1	-0.5	8.9	0.7	70.0*
CCOc1cc(N2CCN(C(=O)c3ccc(OC)c(OC)c3)CC2)nc(C)n1	-0.1	6.2	0.7	1.8
COC(=O)c1ccc2c(c1)C(=O)/C(=C/c1cccc(O)c1)O2	-0.1	13.0	-1.6	41.8*
O=C(NCc1ccncc1)c1ccc(OCC(F)(F)F)cc1	0.1	6.4	1.7	6.2
COC(=O)c1ccc(-c2ccc(/C=C3\SC(N)=NC3=O)o2)cc1	0.1	1.7	0.0	5.6
CCOC(=O)N1CCN(Cc2cc(Cl)c3cccnc3c2O)CC1	-1.2	49.9	-0.2	76.1*
COc1cc2cc(C#N)c(SCC(=O)Nc3cc(C)on3)nc2cc1OC	2.4*	31.1	-1.4	-9.8
CCOC(=O)c1ccc(CN(Cc2ccc(Br)cc2)S(=O)(=O)c2ccc(F)c(C(=O)Nc3c(C)cccc3C)c2)cc1	-0.1	-13.2	0.4	-3.9
SMILES	FBW7 activator	MITF inh	GPR151 ag	TEAD-YAP inh
N[C@H](Cc1cccc(F)c1)c1nc2ncc(-c3ccncc3)cc2[nH]1	-0.8	10.6	0.0	48.2*
CC(C)N(Cc1nc(-c2ccccc2)no1)C(=O)CCN1C(=O)c2ccccc2C1=O	0.1	-8.3	3.3	9.3
Oc1c(C(c2ccccn2)N2CCCC2)cc(Cl)c2cccnc12 (stereo not given)	0.4	78.9*	-0.9	29.0
COc1cc(/C=N/NC(=O)COc2ccc(C)cc2C)ccc1O	1.9*	-13.5	-0.4	-7.5
O=C(Nc1cccc(O)c1)c1cc(-c2ccc(F)cc2)on1	-0.1	-20.8	-2.5	88.5*
O=C(c1ccc2c(c1)OCO2)N1CCN(Cc2ccc3c(c2)OCO3)CC1	-0.2	-3.3	-1.6	-3.8
O=C(NC1CCCC1)c1ccc(CNS(=O)(=O)c2ccc(Cl)cc2)cc1	0.0	-16.3	-0.2	-6.4
CCc1ccc(OCC(=O)Nc2ccc(C(=O)OCCOC)cc2)cc1	0.2	14.2	-0.7	6.0
Nc1ccc(OCc2ccccc2Cl)cc1	0.2	23.9	-1.3	72.4*
O=C1C(C=Nc2ccc(F)cc2)=C(O)c2ccccc21	0.0	3.8	-1.6	11.8
COc1ccc(/C=C2\SC(=O)N(CCCC(=O)Nc3ccc(C(=O)O)cc3)C2=O)cc1	0.0	14.0	-1.0	87.6*
NC(=O)c1ccc(-c2nc(Nc3ccc(N4CCOCC4)cc3)c3ncn(Cc4ccc(C(F)(F)F)cc4)c3n2)cc1	-0.1	-6.0	0.5	5.8
CCNC(=O)CCCc1nc(-c2ccccc2Cl)no1	-0.1	3.5	-0.6	35.5*
Cc1ccccc1NC(=O)CSc1nc2cc3c(cc2cc1C#N)OCCO3	0.0	7.5	0.2	57.6*
CC1CCN(C(=O)CSc2ncccc2-c2nc3ccccc3[nH]2)CC1	0.3	-9.4	-1.6	48.9*
CN(C1=C(Cl)C(=O)N(c2ccc(I)cc2)C1=O)c1ccccc1	-0.1	22.7	0.2	56.0*
Cc1cc(C)n(CC(=O)N/N=C/c2sc(N3CCOCC3)nc2-c2ccccc2)n1	-0.1	-5.8	-0.2	5.0
COc1ccc(Br)cc1/C=N/Nc1nnc2c(n1)[nH]c1ccccc12	2.1*	18.9	0.1	-4.0
CC(C)OC(=O)c1nn2c(C(F)(F)F)cc(-c3ccc(Br)cc3)nc2c1Cl	0.2	7.7	-0.3	7.9
Cc1cc(OCC(=O)Nc2nccs2)ccc1C(C)C	0.0	-4.1	-0.6	61.1*
CCOC(=O)C1CCN(c2ccc([N+](=O)[O-])cc2C(=O)Nc2cc(OC)cc3cccnc23)CC1	2.1*	15.7	-0.8	-11.9
Oc1ccc(CCNc2cc(-c3ccc4[nH]ccc4c3)ncn2)cc1	0.9	24.5	-1.4	-8.5
COc1ccc(S(=O)(=O)N2CCCc3ccccc32)cc1	-0.1	-8.2	-0.4	57.9*
COc1ccc(COC(=O)C2=C(C)NC3=C(C(=O)CC(C)(C)C3)C2c2ccc(-c3ccccc3)cc2)cc1 (stereo not given)	0.4	4.6	-0.9	15.1
COCCn1nnnc1C(c1ccccc1)N1CCN(c2cccc(C(F)(F)F)c2)CC1 (stereo not given)	-0.1	0.2	-1.1	-2.7
SMILES	FBW7 activator	MITF inh	GPR151 ag	TEAD-YAP inh
c1ccc2cc(CN3CCOCC3)ccc2c1	-0.2	-4.7	0.6	-17.4
COc1cc(OC)cc(C(=O)NC(=S)Nc2ccc([N+](=O)[O-])cc2OC)c1	0.0	17.9	0.7	9.4
N/C(=N\O)c1ccc(Oc2ccc(Oc3ccc(/C(N)=N/O)cc3)cc2)cc1	1.9	3.4	0.4	84.4*
O=C1CCCN1c1ccc(S(=O)(=O)Nc2ccc(Cl)c(Cl)c2)cc1	0.0	-3.7	1.2	45.6*
COc1cc(CNCCCN(C)C)ccc1OCc1ccc(F)cc1Cl	0.4	-22.6	-0.7	34.3*
O=C(OCC(=O)N1CCN(Cc2ccccc2)CC1)c1cc(O)c(O)c(O)c1	0.1	84.0*	-0.6	-10.7
CCOC(=O)c1c(NC(=O)C(C)Sc2nnc(CNC(=O)c3ccccc3OC)n2CCc2ccccc2)sc2c1CCC2 (stereo not given)	-0.1	0.2	-1.3	7.2
